In paper PMC7819943, “Rice protein-binding microarrays: a tool to detect cis-acting elements near promoter regions in rice” one finds binding signal data, which are given here for 23 sequences.

Over roughly 39,000 sequences, “fluorescence intensity (a.u.)” has its median near 4,300; the highest 2% begin near 39,000. Many of the other results were omitted from the sample, so the highest values are more common in it than they were.

This assay has as its target T1, OsSMF1 (Oryza sativa, UniProt Q6ZLB0 1-436).
T1 sequence: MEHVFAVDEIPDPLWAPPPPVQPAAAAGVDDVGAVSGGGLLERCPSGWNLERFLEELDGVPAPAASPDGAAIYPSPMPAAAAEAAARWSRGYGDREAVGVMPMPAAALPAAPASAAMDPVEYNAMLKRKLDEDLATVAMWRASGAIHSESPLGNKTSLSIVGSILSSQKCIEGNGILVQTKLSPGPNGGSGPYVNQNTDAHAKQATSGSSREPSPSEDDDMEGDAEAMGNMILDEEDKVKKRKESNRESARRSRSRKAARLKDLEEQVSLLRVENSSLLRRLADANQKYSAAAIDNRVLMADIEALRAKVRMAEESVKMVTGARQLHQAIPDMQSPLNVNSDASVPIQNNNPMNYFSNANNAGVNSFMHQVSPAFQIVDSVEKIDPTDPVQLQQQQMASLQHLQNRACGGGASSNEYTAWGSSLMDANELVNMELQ
Description: protein-binding microarray (RPBM); PBS, 2% BSA, 51.3 ng/ul salmon testes DNA, 50 uM zinc acetate, 200 nM TF, 25 C, 1 h; high values mean tight binding. The note with it: protein: recombinant; tags: N-terminal polyhistidine and DsRed monomer fusion (pET32a); chain copies: 2; label: CyDye5-dUTP incorporated in the synthesized complementary strand; 3' TTTTT single-stranded linker to array surface; dsDNA, one strand shown. Put shortly:
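In PBS with 2% BSA, salmon testes DNA and 50 µM zinc acetate, 200 nM protein was incubated on a custom Agilent array at 25 °C for 1 h and then washed off. The array had been made double-stranded by primer extension with Cy5-dUTP and blocked with 2% BSA. The proteins were transcription factors fused N-terminally to polyhistidine and DsRed, expressed in E. coli BL21-CodonPlus and purified on Ni–NTA. The binding signal is per-feature fluorescence intensity (arbitrary units) from an Axon 4000B scanner.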
Take “CCGTTTCCGAATCTCGAGGCGCAAGAGGCCATCGAACGGCCGGAGTCACCTAGTGCAG”: the binding signal was 38300 fluorescence intensity (a.u.).
As for “TTTATCTAATTAAAATATATTTATAGCTGACTAATAGTCTCGGAGTCACCTAGTGCAG”, the binding signal is 3480 fluorescence intensity (a.u.).
Next, “TGTGGAGTCCACGTGGGACTTAGCCGCCACATCAATAAAACGGAGTCACCTAGTGCAG”: 9160 fluorescence intensity (a.u.).
The result for “TTAGATGAAACCACGATTTGTCAAAATGCATCCAAAACTTCGGAGTCACCTAGTGCAG” reads 43100 fluorescence intensity (a.u.).
The result for “GCCAAGCCAAACCAATCCAAGCCAAGCCAAATGAATGATTCGGAGTCACCTAGTGCAG” reads 3150 fluorescence intensity (a.u.); that for “TGACCAAAATTTGAAACTTTCAATACAATTATGAAACTTTCGGAGTCACCTAGTGCAG”, 6370 fluorescence intensity (a.u.).
“GTTAATCTCAATAAAATACTTAGCTCCATAAATAATTTTGCGGAGTCACCTAGTGCAG”: the binding signal was 36700 fluorescence intensity (a.u.).
Next, “CCCAGCTGTCTTTCCTCCAGGTCACCTGACAAATGTCACTCGGAGTCACCTAGTGCAG”: 3950 fluorescence intensity (a.u.).
Next, “GAAAACTAGTCCAAAATGAGTCTTTGCTTCAATGCAAACGCGGAGTCACCTAGTGCAG”: 39000 fluorescence intensity (a.u.); “CTTATCAGTCGTAGCTCAACCTATAAGAGGCCTAAATATACGGAGTCACCTAGTGCAG”: 32800 fluorescence intensity (a.u.); “AAATACGGAGAGAAGAAGGCTCACTAAGCGCGCTTACTATCGGAGTCACCTAGTGCAG”: 42500 fluorescence intensity (a.u.).
The result for “ATCTTAAATACTACTAGAAATTAACGGAGACTAAGGCTTGCGGAGTCACCTAGTGCAG” reads 26500 fluorescence intensity (a.u.); that for “TGCCAAATGTTGAAACACTTACAGTAGCATCTAATGAAGTCGGAGTCACCTAGTGCAG”, 16000 fluorescence intensity (a.u.).
On to “CCCAGGGAGGCCAAACTACAAAGGCGATGCTTTCTACACACGGAGTCACCTAGTGCAG”, for which the binding signal is 41500 fluorescence intensity (a.u.).
The result for “AGCTTTTCTTTTCTACACAAAGGGAAGGGAAAGAAGAAACCGGAGTCACCTAGTGCAG” reads 37800 fluorescence intensity (a.u.); that for “AACTACACACAAAGCCGAGCCAAAGTCTCTAGGTCAAAGTCGGAGTCACCTAGTGCAG”, 20600 fluorescence intensity (a.u.).
The result for “TCGGCGGCGAACTTCCCCGCCGACGTGCCAGATCTCAAACCGGAGTCACCTAGTGCAG” reads 4610 fluorescence intensity (a.u.); that for “TTTGTCCTACGTGGCGTACGCGTGGCAATCCAGTCATAATCGGAGTCACCTAGTGCAG”, 20400 fluorescence intensity (a.u.).
With “ACCAAATGACATGACTCACTTAGATCCTAATAGGACATCCCGGAGTCACCTAGTGCAG”, the binding signal is 4400 fluorescence intensity (a.u.).
As for “GTTGTCAGTTGGATAGAACCAGTCCAGGAACGTGTGGCCCCGGAGTCACCTAGTGCAG”, the binding signal was 3240 fluorescence intensity (a.u.).
Next, “AGAGCTGAGCCTTATGTGTGGTCTGTCTGTGCCTAGTCGACGGAGTCACCTAGTGCAG”: 48400 fluorescence intensity (a.u.).
Next, “TTGATGGCGATCTGCGAGGCCGTGCGGGTCACGGAGCGCGCGGAGTCACCTAGTGCAG”: 30900 fluorescence intensity (a.u.); “ATCAACAACTGTATTTAAAATGGGACGAATAGAGTAAATGCGGAGTCACCTAGTGCAG”: 20200 fluorescence intensity (a.u.).
